Only a selection was taken, and hits are over-represented in it overall.
PTAP TSG101 blk: qHTS Assay for Iinhibitors of HIV-1 Budding by Blocking the Interaction of PTAP/TSG101; Tumor susceptibility gene 101 protein (Homo sapiens), Q99816; Fluorescence polarization, FITC-PTAP peptide / Tsg101 binding; Potency, µM (top dose mostly 115 µM), inactives show top-dose activity change, negative = inhibition, most hits filed as inhibitors; 340,000 tested, under 10 active; AID 493005, 2010; active = well fitted inhibition curve with a large enough effect in the main read-out, with a control signal flat, not every such curve was filed as active; inconclusive = small, poorly fitted or top-dose-only effect, or effect the other way, or a change in a side signal; inactive = no such curve, though single readings can be large or run the other way; also: potency is read from the fitted curve at half-maximal effect; % of control where 0% means no effect
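Fluorescence anisotropy tracks displacement of a FITC-tagged PTAP peptide (50 nM) from the Tsg101 binding domain (10 uM), following a 20 min room-temperature incubation at pH 7.5.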
Menin MLL FP FL: qHTS Assay for Inhibitors Targeting the Menin-MLL Interaction in MLL Related Leukemias: Competition With Fluorescein Labeled MLL-derived Peptide. AID 1766, 2009. 290,000 tested, under 10 active. FP activity change, % at 61.4 µM. Fluorescence polarization, fluorescein-MLL peptide displacement from menin; active = well fitted curve in the direction sought with a large enough effect in the polarisation, not every such curve was filed as active; inconclusive = small, poorly fitted or top-dose-only effect, or effect the other way, or a change in a side signal; inactive = no such curve, though single readings can be large or run the other way; the % refers to the polarisation; also: % of control where 0% means no effect
RGS4 inh: Inhibitors of Regulator of G Protein Signaling (RGS) 4: qHTS. AID 504845, 2011. Potency, µM (doses to about 114 µM), without a hit: top-dose activity change, negative = inhibition, hits mostly inhibitors. Regulator of G-protein signaling 4 (Homo sapiens), P49798. Transcreener GDP fluorescence polarization, RGS4-accelerated GTP hydrolysis. 390,000 tested, 0.039% active; active = well fitted inhibition curve with a large enough effect; inconclusive = small, poorly fitted or top-dose-only effect; inactive = no such curve, though single readings can be large or run the other way; also: potency is read from the fitted curve at half-maximal effect; % is scaled to controls: 0 for no effect and ±100 for the full control effect; nearly all actives have a fitted effect of over 75% in size
Target sequence (P49798 whole entry, looked up): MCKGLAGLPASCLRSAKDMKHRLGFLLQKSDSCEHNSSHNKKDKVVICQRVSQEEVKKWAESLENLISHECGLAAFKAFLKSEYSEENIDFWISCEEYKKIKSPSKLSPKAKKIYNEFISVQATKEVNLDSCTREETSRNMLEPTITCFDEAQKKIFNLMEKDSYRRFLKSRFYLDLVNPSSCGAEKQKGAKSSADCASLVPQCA
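MLSMR compounds (23 nl, pin-transferred) preincubated 10 min at room temperature with a 500nM (2x) first reagent, then RGS4 at 900nM (2x) plus Transcreener GDP mix added; fluorescence polarization (620/688 nm) read before and after 90 min at 30 °C.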
Menin-MLL TR inh: qHTS Assay for Inhibitors Targeting the Menin-MLL Interaction in MLL Related Leukemias: Competition With Texas Red Labeled MLL-derived Mutant Peptide; 270,000 tested, 0.23% active; AID 1768, 2009; Potency, µM (series often up to 61.6 µM), for inactives: at the highest dose FP activity change, negative = inhibition, most hits filed as inhibitors; Menin + Texas Red MLL mutant peptide, fluorescence polarization; active = well fitted inhibition curve with a large enough effect in the polarisation, with a control signal flat, not every such curve was filed as active; inconclusive = small, poorly fitted or top-dose-only effect, or effect the other way, or a change in a side signal; inactive = no such curve, though single readings can be large or run the other way; the % refers to the polarisation; also: potency is read from the fitted curve at half-maximal effect; % of control where 0% means no effect
ERG Ets-DNA blk: qHTS for Small Molecule Inhibitors of the ERG Ets/DNA interaction; Transcriptional regulator ERG (Homo sapiens), P11308; Potency, µM (series often up to 76.9 µM), for inactives: at the top dose FP activity, negative = inhibition, actives largely listed as inhibitors; fluorescence polarization, His-ERG Ets domain / labelled DNA; 370,000 tested, 0.028% active; active = well fitted inhibition curve with a large enough effect in the polarisation, with a control signal flat; inconclusive = small, poorly fitted or top-dose-only effect, or effect the other way, or a change in a side signal; inactive = no such curve, though single readings can be large or run the other way; the % refers to the polarisation;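 also: polarization taken with two DNA probes labelled with fluorescein and Texas red; potency is read from the fitted curve at half-maximal effect; % of control where 0% means no effect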
Target sequence (P11308 whole entry, looked up, the tested form may be a part): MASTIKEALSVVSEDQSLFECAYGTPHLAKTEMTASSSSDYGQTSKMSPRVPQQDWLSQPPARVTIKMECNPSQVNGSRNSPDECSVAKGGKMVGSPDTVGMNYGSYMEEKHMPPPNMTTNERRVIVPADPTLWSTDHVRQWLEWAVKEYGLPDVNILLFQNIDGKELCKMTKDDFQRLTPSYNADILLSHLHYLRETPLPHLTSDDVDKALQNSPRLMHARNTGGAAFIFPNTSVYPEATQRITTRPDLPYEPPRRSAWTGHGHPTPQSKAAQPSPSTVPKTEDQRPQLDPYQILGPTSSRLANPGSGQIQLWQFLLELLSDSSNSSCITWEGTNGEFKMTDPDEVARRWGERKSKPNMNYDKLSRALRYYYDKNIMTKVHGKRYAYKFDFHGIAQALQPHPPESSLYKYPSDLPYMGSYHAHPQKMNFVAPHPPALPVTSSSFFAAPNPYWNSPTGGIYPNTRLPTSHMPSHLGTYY
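His-tagged ERG Ets domain (1 uM in the protein solution; 300mM KCl, 50mM Tris-HCl, 1mM EDTA, 1mM DTT, pH 7.5) received compound, then a probe mix of 5 nM fluorescein-DNA and 100nM Texas-615-DNA. Fluorescence polarization was read for both dyes.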
CXXC DNA block: qHTS Fluorescence Polarization Assay for Inhibitors of MLL CXXC domain - DNA interaction; Histone-lysine N-methyltransferase 2A (Homo sapiens), Q03164; MLL-CXXC / FITC-HOXA9 DNA fluorescence polarization; 290,000 tested, 0.037% active; Potency, µM (top dose mostly 115 µM), inactives show at the highest dose activity change, negative = inhibition, most hits filed as inhibitors; active = well fitted inhibition curve with a large enough effect in the polarisation, with a control signal flat, not every such curve was filed as active; inconclusive = small, poorly fitted or top-dose-only effect, or effect the other way, or a change in a side signal; inactive = no such curve, though single readings can be large or run the other way; the % refers to the polarisation; also: potency is read from the fitted curve at half-maximal effect
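Purified MLL-CXXC (added from a 7 uM solution) was preincubated 5 min at ambient with pinned compounds in 50 mM Tris-HCl pH 7.5, 50 mM NaCl, 1 mM DTT, 0.05% BSA. Fluorescein-labeled HOX-A9 DNA (50 nM solution) followed, 30 min, then polarization read.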
An asterisk follows results filed as active; i = inactive; ? = inconclusive; / = no result shown; ! = not confirmed by another sample; [ ] = remark or other dose.

SMILES	PTAP TSG101 blk	Menin MLL FP FL	RGS4 inh	Menin-MLL TR inh	ERG Ets-DNA blk	CXXC DNA block
COC(=O)c1cc(=O)c(O)c2c(O)c(O)ccc2c1	/	0	/	?	/	/
N#CC(=C(\N)Sc1ccccc1N)/C(C#N)=C(/N)Sc1ccccc1N	/	/	9.5µM*	?	/	-3%
COc1ccc(S(=O)(=O)N2CCN(c3nc(-c4cccs4)nc4ccccc34)CC2)cc1OC	/	/	31%	/	/	/
COc1ccc2nc(NC(=O)C3CCCN(S(=O)(=O)c4cccs4)C3)sc2c1 (stereo not given)	-3%	-3	-53%	22µM*	-1%	27%
CCOC(=O)c1c(C)oc2c1c(C=NCc1ccccn1)c(O)c1ccccc12	-1%	?	-25%	3.5µM*	13%	-13%
O=C(c1cc2cc(Cl)ccc2[nH]1)N1CCN(c2ccc(F)cc2)CC1	3%	-2	12%	-1%	-6%	22%
N#CCCn1c(=O)c(-c2ccc(Cl)cc2)nc2cnc(Nc3ccccc3)nc21	/	?	/	10µM*	/	/
COc1ccc(-c2nn(-c3ccccc3)cc2/C=N/NC(=O)c2cccc(S(=O)(=O)Nc3ccccc3Cl)c2)cc1	-3%	-3	2%	16µM*	-2%	6%
O=C(N/N=C/c1ccc2c(c1)OCO2)C1COc2ccccc2O1 (stereo not given)	-2%	-1	6%	8%	/	5%
Cc1cc2cc(CNC(=O)COc3ccccc3)ccc2n1C	-5%	1	-3%	/	-23%	-11%
O=C(N/N=C/c1ccc(OCc2ccccc2)cc1)c1ccncc1	-2%	3	-20%	15%	-14%	-2%
COC(=O)C1=C(C)N(Cc2ccccc2)C(=NCc2ccco2)N[C@H]1c1ccc(Br)cc1	/	-3	/	-23%	/	?
Cn1c(=O)c(C#N)c(-c2ccc(F)cc2)c2cc(C(=O)c3cc(Cl)cc(Cl)c3O)cnc21	-15%	4	-14%	/	-6%	20%
COC(=O)c1oc2ccc(Br)cc2c1NC(=O)c1ccccc1	2%	4	9%	28µM*	2%	1%
[N-]=[N+]=Nc1ccc(C(=O)CSC[C@H](NC(=O)CC[C@H](N)C(=O)O)C(=O)NCC(=O)O)cc1	/	5	3.4µM*	0%	/	-16%
COc1cc(/C=C(/C#N)C(=O)Nc2ccccc2)ccc1OCc1ccc(C(=O)O)cc1	-4%	5	-25%	48%	6%	-6%
Cc1ccc(S(=O)(=O)/C=C/C#N)cc1	/	1	6µM*	3%	/	/
Cc1ccc(S(=O)(=O)/C=C\C#N)cc1	/	36	i	1%[24.8 µM]	/	/
O=C(O)CC/C=C\CC[C@H]1[C@@H](N2CCCCC2)[C@@H](O)C[C@@H]1OCc1ccc(-c2ccccc2)cc1	/	?	8.4µM*	-18%[24.8 µM]	/	/
CCNc1ncc2nc(-c3ccc(Cl)cc3)c(=O)n(CCC#N)c2n1	/	13	/	1%	/	/
N#CCCn1c(=O)c(CCc2ccccc2)nc2cnc(N3CCOCC3)nc21	/	?	/	40µM*	/	/
C=CCOC(=O)N[C@H](/C(C(=O)OC)=C(\C)NCc1ccccc1)c1ccc(C)cc1	/	3	/	-5%	/	/
CC(=O)/C=C1\C(=O)N(C)c2ccccc21	/	/	19µM*	/	/	/
O=S1(=O)C2CC3C=CC2(CN1Cc1ccccc1)O3 (stereo not given)	/	0	1%	5%	/	/
O=C(N/N=C\C=C\c1ccc2c(c1)OCO2)C1COc2cc3ccccc3cc2O1 (stereo not given)	-2%	5	-12%	20µM*	-3%	-3%
SMILES	PTAP TSG101 blk	Menin MLL FP FL	RGS4 inh	Menin-MLL TR inh	ERG Ets-DNA blk	CXXC DNA block
N[C@H](Cc1c[nH]c2ccccc12)C(=O)O	/	-3	21µM*	11%	/	-1%
COc1cc(/C=C(\C#N)C(=O)Nc2nnc(C(F)(F)F)s2)ccc1OCc1ccc(C(F)(F)F)cc1C(F)(F)F	/	-1	19µM*	77%	/	/
CSCC[C@H](NC(=O)[C@H](CC(C)C)NC(=O)CNC(=O)[C@H](Cc1ccccc1)N(C)C(=O)[C@H](Cc1ccccc1)NC(=O)[C@H](CC(=O)O)NC(=O)[C@@H](N)CC(=O)O)C(N)=O	/	7	/	11%	/	/
CCN1/C(=C/c2sc(-c3ccccc3C)c[n+]2C)Sc2ccccc21	-6%	-2	-4%	25µM*	5%	0%
Cc1ccc(S(=O)(=O)NCc2ccc3c(c2)cc(C)n3C)cc1	-4%	-5	4%	?	7.1µM*	-2%
Cc1cc(NC(=O)CCCN2C(=O)/C(=C/c3cccs3)SC2=S)no1	0%	4	-12%	18µM*	3%	-18%
N=C1SC(c2ccccc2)C(=O)N1c1ncc(Cc2ccccc2Cl)s1 (stereo not given)	1%	6	10%	14µM*	-3%	13%
C/C(=N/NC(=O)c1ccc2c(c1)OCO2)c1ccc(Br)s1	0%	2	-28%	8%	9%	9%
CC(C)(Sc1ccc(CCN(CCCCC2CCCCC2)C(=O)NC2CCCCC2)cc1)C(=O)O	-8%	0	27µM*!	-11%	21%	6%
COC(=O)C1[C@@H](OC)C(OC(=O)COc2ccc(OC)cc2)C[C@@H]2CN3CCc4c([nH]c5cc(OC)ccc45)[C@H]3C[C@H]12 (stereo not given in full)	/	?	/	-1%	/	7%
COc1ccc(C(=O)Nc2ccccc2C(=O)NC(Cc2ccc(O)cc2)C(=O)NNC(=O)c2ccccc2Cl)cc1 (stereo not given)	-3%	3	-17%	28µM*	5%	8%
COc1ccc2oc(-c3ccc(O)cc3)cc(=O)c2c1	/	?	/	33%	/	/

Assay outcomes deposited in PubChem BioAssay by National Center for Advancing Translational Sciences (NCATS).
